Consider three molecules from PubChem BioAssay (EPA / NIEHS).

Experiment [1] can be described thus: ATG_M_06_XSP2: Attagene TRANS-FACTORIAL Multi-Species (XSP2) HepG2 Assay for M06 Transcription Factor (Internal Marker) (AID 2283811).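 Also: hits are increases in signal above the DMSO baseline.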 The procedure, abridged:
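HepG2 cells transiently transfected with GAL4-UAS multiple reporter units, medium containing 3 nM 6-alpha-fluorotestosterone and 1.5 nM norgestrel; reporter mRNA measured 24 hours post-dosing by RT-PCR and capillary electrophoresis. Internal background marker, gain of signal vs DMSO.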

In experiment [2] the test system is turtle Estrogen Receptor (ERa), gene 101933533. The experiment is described as follows: ATG_trERa_XSP2: Attagene TRANS-FACTORIAL Multi-Species (XSP2) HepG2 Assay for turtle Estrogen Receptor (ERa) (AID 2283812).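 Also: human HepG2 liver cells transiently expressing turtle ERa-Gal4 chimeric receptor; actives raise reporter signal above DMSO so AC50 reflects agonist activity.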 The procedure, abridged: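 HepG2 cells transiently transfected with GAL4-UAS reporter units expressing turtle ERa-Gal4 chimera. Reporter mRNA measured after 24 h dosing by RT-PCR, fluorescent labelling and capillary electrophoresis; gain of signal fitted versus DMSO.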

Experiment [3] concerns the target Estrogen receptor beta (Homo sapiens) (UniProt Q92731). The experiment is described as follows: ATG_hERb_XSP2: Attagene TRANS-FACTORIAL Multi-Species (XSP2) HepG2 Assay for human Estrogen Receptor (ERb) (AID 2283813).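 Also: actives raise reporter mRNA above DMSO so AC50 reflects agonist induction.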 The procedure, abridged:
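HepG2 cells transiently transfected with GAL4-UAS reporter units and chimeric human ERb-Gal4, 24 h exposure. Reporter mRNA quantified by RT-PCR with FAM labelling, HpaI digestion and capillary electrophoresis; gain of signal versus DMSO.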

In experiment [4] the target is GAL4 Transcription Factor (Internal Marker), GAL4 (gene 855828) (UniProt P04386). The experiment is described as follows: ATG_GAL4_XSP2: Attagene TRANS-FACTORIAL Multi-Species (XSP2) HepG2 Assay for GAL4 Transcription Factor (Internal Marker) (AID 2283814).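 Also: GAL4 reporter mRNA background control in MRTU transfected cells not a receptor target.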 An outline of the steps: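 HepG2 cells transiently transfected with GAL4-UAS reporter units, stimulated with 3 nM 6-alpha-fluorotestosterone plus 1.5 nM norgestrel, dosed 24 h. Reporter mRNA by RT-PCR/capillary electrophoresis; gain-of-signal fit versus DMSO, background control.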
Chain of GAL4 Transcription Factor (Internal Marker), GAL4 (gene 855828) (P04386 whole entry, looked up, the tested form may be a part): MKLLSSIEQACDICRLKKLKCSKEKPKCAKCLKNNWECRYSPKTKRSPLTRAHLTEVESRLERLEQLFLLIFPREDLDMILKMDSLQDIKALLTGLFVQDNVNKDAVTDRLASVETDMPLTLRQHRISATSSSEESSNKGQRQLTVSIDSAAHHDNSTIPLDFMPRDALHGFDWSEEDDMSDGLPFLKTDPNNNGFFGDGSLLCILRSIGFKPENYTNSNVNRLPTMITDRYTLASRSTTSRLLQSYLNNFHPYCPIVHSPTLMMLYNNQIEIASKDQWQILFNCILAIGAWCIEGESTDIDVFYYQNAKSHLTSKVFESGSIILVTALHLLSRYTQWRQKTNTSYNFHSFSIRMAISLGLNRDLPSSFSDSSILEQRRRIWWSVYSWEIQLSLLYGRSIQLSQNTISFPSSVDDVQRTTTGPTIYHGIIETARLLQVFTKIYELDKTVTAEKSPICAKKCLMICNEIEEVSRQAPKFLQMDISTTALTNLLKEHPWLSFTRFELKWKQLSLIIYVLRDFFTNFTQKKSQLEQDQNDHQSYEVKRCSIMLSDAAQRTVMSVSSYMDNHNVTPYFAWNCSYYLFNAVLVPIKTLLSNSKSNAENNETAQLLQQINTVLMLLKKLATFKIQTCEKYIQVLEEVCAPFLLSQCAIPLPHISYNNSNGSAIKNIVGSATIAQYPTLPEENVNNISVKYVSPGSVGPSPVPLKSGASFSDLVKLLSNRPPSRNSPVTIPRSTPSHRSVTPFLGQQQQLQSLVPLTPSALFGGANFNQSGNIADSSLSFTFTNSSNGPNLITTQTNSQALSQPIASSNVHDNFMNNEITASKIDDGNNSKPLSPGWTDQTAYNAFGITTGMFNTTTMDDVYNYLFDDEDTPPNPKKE

Experiment [5] concerns turtle Androgen Receptor (AR), gene 101947425. The experiment is described as follows: ATG_trAR_XSP2: Attagene TRANS-FACTORIAL Multi-Species (XSP2) HepG2 Assay for turtle Androgen Receptor (AR) (AID 2283815). An outline of the steps:
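HepG2 cells transiently transfected with GAL4-UAS reporter units for chimeric NR-Gal4 receptors; 24 h dosing in presence of 3 nM 6-alpha-fluorotestosterone and 1.5 nM norgestrel. Reporter mRNA by RT-PCR and capillary electrophoresis, gain of signal versus DMSO.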

The target in experiment [6] is zebrafish Estrogen Receptor (ER1), esr1 (gene 259252) (UniProt P57717). The experiment in a line: ATG_zfER1_XSP2: Attagene TRANS-FACTORIAL Multi-Species (XSP2) HepG2 Assay for zebrafish Estrogen Receptor (ER1) (AID 2283816). An outline of the steps: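 HepG2 cells transiently transfected with a GAL4-UAS reporter and a chimeric zebrafish ER1-Gal4 construct, dosed 24 h. Reporter mRNA quantified by RT-PCR, labelling, HpaI digestion and capillary electrophoresis, relative to DMSO.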
Chain of zebrafish Estrogen Receptor (ER1), esr1 (gene 259252) (P57717 whole entry, looked up, the tested form may be a part): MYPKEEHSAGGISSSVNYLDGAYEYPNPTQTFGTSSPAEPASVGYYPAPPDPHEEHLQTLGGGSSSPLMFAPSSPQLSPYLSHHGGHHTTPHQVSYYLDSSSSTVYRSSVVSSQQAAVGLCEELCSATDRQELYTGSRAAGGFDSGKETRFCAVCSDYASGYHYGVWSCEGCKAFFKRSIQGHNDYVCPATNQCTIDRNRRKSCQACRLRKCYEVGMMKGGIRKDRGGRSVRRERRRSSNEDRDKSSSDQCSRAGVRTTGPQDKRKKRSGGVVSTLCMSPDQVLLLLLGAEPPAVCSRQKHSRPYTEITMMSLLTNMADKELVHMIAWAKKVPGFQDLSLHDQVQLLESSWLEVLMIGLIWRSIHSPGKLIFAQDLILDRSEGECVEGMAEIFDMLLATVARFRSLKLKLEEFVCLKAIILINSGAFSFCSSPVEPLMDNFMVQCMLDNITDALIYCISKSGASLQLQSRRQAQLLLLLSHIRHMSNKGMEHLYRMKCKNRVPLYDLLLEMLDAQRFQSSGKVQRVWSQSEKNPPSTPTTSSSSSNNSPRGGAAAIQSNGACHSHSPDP

In experiment [7] the target is chicken Estrogen Receptor (ERa), ESR1 (gene 396099) (UniProt P06212). The experiment is described as follows: ATG_chERa_XSP2: Attagene TRANS-FACTORIAL Multi-Species (XSP2) HepG2 Assay for chicken Estrogen Receptor (ERa) (AID 2283817).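 Also: actives raise reporter signal above DMSO so AC50 reflects ER activation.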 An outline of the steps:
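Transiently transfected HepG2 cells expressing chimeric chicken ERa-GAL4 reporter units, dosed 24 h with 3 nM 6-alpha-fluorotestosterone and 1.5 nM norgestrel present. Reporter mRNA measured by RT-PCR and capillary electrophoresis; gain-of-signal fitted relative to DMSO.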

For experiment [8], the system named is zebrafish Estrogen Receptor (ER2a), gene 317734. The experiment is described as follows: ATG_zfER2a_XSP2: Attagene TRANS-FACTORIAL Multi-Species (XSP2) HepG2 Assay for zebrafish Estrogen Receptor (ER2a) (AID 2283818).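 Also: hits raise reporter mRNA so AC50 reflects activation of zebrafish ER2a.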 An outline of the steps: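 HepG2 cells transiently transfected with GAL4-UAS reporter units and chimeric zebrafish ER2a-Gal4, exposed 24 h; medium contains 3 nM 6-alpha-fluorotestosterone and 1.5 nM norgestrel. Reporter mRNA quantified by RT-PCR, HpaI digestion, capillary electrophoresis; gain versus DMSO.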

In experiment [9] the test system is chicken Androgen Receptor (AR), gene 422165. The experiment is described as follows: ATG_chAR_XSP2: Attagene TRANS-FACTORIAL Multi-Species (XSP2) HepG2 Assay for chicken Androgen Receptor (AR) (AID 2283819).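 Also: hits raise reporter mRNA above DMSO so potency is for activation.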 An outline of the steps: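 HepG2 cells transiently transfected with chicken AR–GAL4 chimeric reporter constructs, stimulated with 3 nM 6-alpha-fluorotestosterone plus 1.5 nM norgestrel, dosed 24 h. Reporter mRNA quantified by RT-PCR and capillary electrophoresis; gain of signal fitted versus DMSO.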

In experiment [10] the test system is frog Estrogen Receptor (ER), gene 398734. The experiment in a line: ATG_frER1_XSP2: Attagene TRANS-FACTORIAL Multi-Species (XSP2) HepG2 Assay for frog Estrogen Receptor (ER) (AID 2283821).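 Also: hits raise reporter mRNA above DMSO baseline so potency means agonist or activator.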 An outline of the steps:
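HepG2 cells transiently transfected with GAL4-UAS reporter units expressing a chimeric frog ER-Gal4 protein; 24 h exposure. Reporter mRNA quantified by RT-PCR, fluorescent labelling and capillary electrophoresis; gain of signal fitted against DMSO baseline.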

The subject of experiment [11] is zebrafish Estrogen Receptor (ER2b), gene 317733. The experiment is described as follows: ATG_zfER2b_XSP2: Attagene TRANS-FACTORIAL Multi-Species (XSP2) HepG2 Assay for zebrafish Estrogen Receptor (ER2b) (AID 2283823).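 Also: fitted upward as reporter gain over DMSO so potency reflects activation.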 An outline of the steps: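 Read-out: fluorescent reporter mRNA, measured by RT-PCR then capillary electrophoresis after HpaI digestion. HepG2 cells carried transiently transfected multi-reporter TRANS constructs (NR-Gal4 chimeras); 24 h chemical exposure; activity scored upward versus DMSO control.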

Experiment [12] concerns frog Estrogen Receptor (ER2), gene 100174814. The experiment is described as follows: ATG_frER2_XSP2: Attagene TRANS-FACTORIAL Multi-Species (XSP2) HepG2 Assay for frog Estrogen Receptor (ER2) (AID 2283828). An outline of the steps:
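HepG2 cells transiently transfected with multiplexed GAL4-UAS reporter units expressing chimeric frog ER2–Gal4 protein; reporter mRNA measured 24 h after chemical dosing by RT-PCR, fluorescent labeling and capillary electrophoresis. Gain-of-signal fitted relative to DMSO baseline.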

Experiment [13] deals with mouse Peroxisome Proliferator-activated Receptor gamma (PPARg), Pparg (gene 19016) (UniProt P37238). The experiment is described as follows: ATG_mPPARg_XSP2: Attagene TRANS-FACTORIAL Multi-Species (XSP2) HepG2 Assay for mouse Peroxisome Proliferator-activated Receptor gamma (PPARg) (AID 2283830).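 Also: hits are gains in reporter mRNA above DMSO so AC50 marks activation.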 An outline of the steps: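 HepG2 cells transiently transfected with GAL4-UAS reporter units for chimeric NR-Gal4 proteins including mouse PPARg, exposed 24 h; medium contained 3 nM 6-alpha-fluorotestosterone and 1.5 nM norgestrel. Reporter mRNA quantified by RT-PCR, HpaI digestion and capillary electrophoresis, vs DMSO.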
Chain of mouse Peroxisome Proliferator-activated Receptor gamma (PPARg), Pparg (gene 19016) (P37238 whole entry, looked up, the tested form may be a part): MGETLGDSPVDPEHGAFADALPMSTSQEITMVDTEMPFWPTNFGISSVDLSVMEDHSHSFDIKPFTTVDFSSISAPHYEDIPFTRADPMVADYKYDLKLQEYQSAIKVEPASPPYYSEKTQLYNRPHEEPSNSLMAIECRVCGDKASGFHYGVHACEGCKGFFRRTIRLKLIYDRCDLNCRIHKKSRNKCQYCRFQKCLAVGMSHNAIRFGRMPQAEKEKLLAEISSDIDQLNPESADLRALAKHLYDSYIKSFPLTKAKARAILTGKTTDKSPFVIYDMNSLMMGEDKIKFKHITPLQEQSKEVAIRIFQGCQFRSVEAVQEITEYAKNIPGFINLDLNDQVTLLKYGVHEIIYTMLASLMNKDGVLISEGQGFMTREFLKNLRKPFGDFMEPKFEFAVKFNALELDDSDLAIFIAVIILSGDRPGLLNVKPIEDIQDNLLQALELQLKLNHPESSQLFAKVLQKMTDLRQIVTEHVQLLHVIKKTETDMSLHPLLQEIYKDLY

In experiment [14] the target is zebrafish Thyroid Hormone Receptor alpha (TRa), thraa (gene 30670) (UniProt Q98867). The experiment is described as follows: ATG_zfTRa_XSP2: Attagene TRANS-FACTORIAL Multi-Species (XSP1) HepG2 Assay for zebrafish Thyroid Hormone Receptor alpha (TRa) (AID 2283832).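 Also: actives raise zebrafish TRa-Gal4 reporter transcript above DMSO baseline.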 An outline of the steps: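 HepG2 transiently transfected with GAL4-UAS reporter units and chimeric zebrafish TRa-Gal4; reporter mRNA quantified after 24 h dosing by RT-PCR, HpaI digestion and capillary electrophoresis fluorescence. Gain of signal vs DMSO; XSP2 medium contains 3 nM 6-alpha-fluorotestosterone, 1.5 nM norgestrel.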
Chain of zebrafish Thyroid Hormone Receptor alpha (TRa), thraa (gene 30670) (Q98867 whole entry, looked up, the tested form may be a part): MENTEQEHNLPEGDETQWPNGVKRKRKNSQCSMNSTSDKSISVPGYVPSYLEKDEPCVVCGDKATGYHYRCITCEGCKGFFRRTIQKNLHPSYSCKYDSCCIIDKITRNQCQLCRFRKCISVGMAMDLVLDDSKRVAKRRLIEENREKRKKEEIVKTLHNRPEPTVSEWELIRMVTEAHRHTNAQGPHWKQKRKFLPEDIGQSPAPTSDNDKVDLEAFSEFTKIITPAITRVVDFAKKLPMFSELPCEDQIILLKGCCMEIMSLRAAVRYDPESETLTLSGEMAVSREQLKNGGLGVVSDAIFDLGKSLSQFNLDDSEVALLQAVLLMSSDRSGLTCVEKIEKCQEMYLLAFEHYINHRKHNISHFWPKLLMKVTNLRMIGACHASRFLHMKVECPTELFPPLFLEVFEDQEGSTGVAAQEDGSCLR

Experiment [15] deals with Estrogen receptor (Homo sapiens) (UniProt P03372). The experiment is described as follows: ATG_hERa_XSP2: Attagene TRANS-FACTORIAL Multi-Species (XSP2) HepG2 Assay for human Estrogen Receptor (ERa) (AID 2283827). The procedure, abridged:
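HepG2 cells transiently transfected with multiplexed GAL4-UAS reporters driven by chimeric receptor-Gal4 proteins, dosed 24 h with 3 nM 6-alpha-fluorotestosterone and 1.5 nM norgestrel present. Reporter mRNA by RT-PCR and capillary electrophoresis; gain-of-signal fit versus DMSO.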

The target in experiment [16] is Peroxisome proliferator-activated receptor gamma (Homo sapiens) (UniProt P37231). The experiment in a line: ATG_hPPARg_XSP2: Attagene TRANS-FACTORIAL Multi-Species (XSP2) HepG2 Assay for human Peroxisome Proliferator-activated Receptor gamma (PPARg) (AID 2283829).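 Also: actives raise reporter mRNA above DMSO so AC50 reflects PPARg activation.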 An outline of the steps:
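HepG2 cells transiently transfected with multiplexed GAL4-UAS reporter units for chimeric NR-Gal4 receptors, dosed 24 h. Reporter mRNA quantified by RT-PCR, 6-FAM labeling, HpaI digestion and capillary electrophoresis; gain-of-signal fitted against DMSO baseline.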

A short description of experiment [17]: ATG_M_19_XSP2: Attagene TRANS-FACTORIAL Multi-Species (XSP2) HepG2 Assay for M32 Transcription Factor (Internal Marker) (AID 2283822). The procedure, abridged: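 Internal background marker in a multi-species nuclear receptor TRANS panel: transfected HepG2 cells exposed 24 h, with 3 nM 6-alpha-fluorotestosterone and 1.5 nM norgestrel present. Readout is RT-PCR of reporter transcripts resolved by capillary electrophoresis, gain-of-signal versus DMSO.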

The nature of experiment [18]: ATG_M_32_XSP2: Attagene TRANS-FACTORIAL Multi-Species (XSP2) HepG2 Assay for M19 Transcription Factor (Internal Marker) (AID 2283826). An outline of the steps: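 HepG2 cells transiently transfected with GAL4-UAS reporter transcription units, dosed with compound for 24 h in presence of 3 nM 6-alpha-fluorotestosterone and 1.5 nM norgestrel; reporter mRNA quantified by RT-PCR, FAM labelling, HpaI digestion and capillary electrophoresis.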

As usually defined, the AC50 is the concentration giving half of the maximal activity seen.

Molecules are shown by their SMILES. Values joined by “and” are separate entries in the source; they are usually repeats but may differ in a detail not shown here. Equal values may be shown once. Results filed as inconclusive are left out. A structure can be active in one record and inactive in another. Active and inactive are the calls of the source. The calls were made as follows: active = hit-call score of the fitted dose curve at least 0.9, where 1 is the maximum; inconclusive = response in the unintended direction; inactive = score below 0.9.

Chain of chicken Estrogen Receptor (ERa), ESR1 (gene 396099) (P06212 whole entry, looked up, the tested form may be a part): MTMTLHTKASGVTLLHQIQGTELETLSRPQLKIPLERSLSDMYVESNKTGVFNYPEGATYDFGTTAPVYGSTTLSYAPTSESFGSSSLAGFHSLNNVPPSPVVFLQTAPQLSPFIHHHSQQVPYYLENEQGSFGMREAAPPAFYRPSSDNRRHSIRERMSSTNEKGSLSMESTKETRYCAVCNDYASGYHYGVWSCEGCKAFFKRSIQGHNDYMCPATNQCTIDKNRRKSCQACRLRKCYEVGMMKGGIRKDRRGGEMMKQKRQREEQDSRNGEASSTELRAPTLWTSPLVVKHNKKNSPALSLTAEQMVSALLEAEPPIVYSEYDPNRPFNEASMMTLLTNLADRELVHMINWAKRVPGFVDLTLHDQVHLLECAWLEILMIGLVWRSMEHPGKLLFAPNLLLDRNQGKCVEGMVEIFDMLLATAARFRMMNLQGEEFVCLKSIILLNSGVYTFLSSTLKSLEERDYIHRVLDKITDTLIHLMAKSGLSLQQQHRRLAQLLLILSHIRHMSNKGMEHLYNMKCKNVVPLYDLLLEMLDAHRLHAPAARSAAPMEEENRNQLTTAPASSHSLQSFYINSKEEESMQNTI
Chain of Peroxisome proliferator-activated receptor gamma (Homo sapiens) (P37231 whole entry, looked up, the tested form may be a part): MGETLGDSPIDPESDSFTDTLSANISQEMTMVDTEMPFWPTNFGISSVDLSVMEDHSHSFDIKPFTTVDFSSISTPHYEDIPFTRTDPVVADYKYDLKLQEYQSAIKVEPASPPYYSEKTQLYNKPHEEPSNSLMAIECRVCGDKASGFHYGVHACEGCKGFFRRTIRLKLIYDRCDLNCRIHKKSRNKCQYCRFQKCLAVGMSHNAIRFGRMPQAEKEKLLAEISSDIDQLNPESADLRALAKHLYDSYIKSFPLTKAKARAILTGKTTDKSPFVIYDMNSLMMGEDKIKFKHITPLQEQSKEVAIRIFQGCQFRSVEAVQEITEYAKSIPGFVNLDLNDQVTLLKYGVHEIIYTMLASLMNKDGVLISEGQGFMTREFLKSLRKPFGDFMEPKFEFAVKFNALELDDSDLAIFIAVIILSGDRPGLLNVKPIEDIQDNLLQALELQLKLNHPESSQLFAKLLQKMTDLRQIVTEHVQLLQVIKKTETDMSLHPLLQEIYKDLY
Chain of Estrogen receptor (Homo sapiens) (P03372 whole entry, looked up, the tested form may be a part): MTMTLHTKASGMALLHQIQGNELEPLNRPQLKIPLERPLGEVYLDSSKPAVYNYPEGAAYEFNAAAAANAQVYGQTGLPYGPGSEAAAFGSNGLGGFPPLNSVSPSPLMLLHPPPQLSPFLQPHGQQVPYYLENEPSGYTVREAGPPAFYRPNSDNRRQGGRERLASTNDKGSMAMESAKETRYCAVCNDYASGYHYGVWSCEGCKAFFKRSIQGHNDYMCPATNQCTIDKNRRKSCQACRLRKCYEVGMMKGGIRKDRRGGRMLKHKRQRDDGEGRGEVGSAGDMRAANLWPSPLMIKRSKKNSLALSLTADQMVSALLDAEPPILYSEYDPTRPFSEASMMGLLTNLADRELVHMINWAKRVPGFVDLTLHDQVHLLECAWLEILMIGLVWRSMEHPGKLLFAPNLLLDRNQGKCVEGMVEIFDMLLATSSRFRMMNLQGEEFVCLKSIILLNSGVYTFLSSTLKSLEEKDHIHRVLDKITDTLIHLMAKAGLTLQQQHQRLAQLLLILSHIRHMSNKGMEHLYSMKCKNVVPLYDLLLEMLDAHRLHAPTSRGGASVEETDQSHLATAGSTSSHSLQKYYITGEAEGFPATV
Chain of Estrogen receptor beta (Homo sapiens) (Q92731 whole entry, looked up, the tested form may be a part): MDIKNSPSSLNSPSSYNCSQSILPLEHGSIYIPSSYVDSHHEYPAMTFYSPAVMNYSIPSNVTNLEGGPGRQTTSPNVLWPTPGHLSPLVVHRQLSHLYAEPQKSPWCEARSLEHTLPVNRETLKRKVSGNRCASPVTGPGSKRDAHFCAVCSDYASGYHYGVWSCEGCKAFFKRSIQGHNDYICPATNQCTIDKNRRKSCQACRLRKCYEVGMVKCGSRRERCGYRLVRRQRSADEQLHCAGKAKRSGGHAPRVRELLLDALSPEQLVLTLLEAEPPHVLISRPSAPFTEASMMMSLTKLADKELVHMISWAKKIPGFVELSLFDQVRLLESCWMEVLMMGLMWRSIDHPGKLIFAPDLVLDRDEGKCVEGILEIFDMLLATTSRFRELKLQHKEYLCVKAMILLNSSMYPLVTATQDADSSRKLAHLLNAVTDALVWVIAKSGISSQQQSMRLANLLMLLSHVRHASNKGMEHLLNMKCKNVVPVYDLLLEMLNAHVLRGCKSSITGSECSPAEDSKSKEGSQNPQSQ

For `CCCCOC(=O)c1ccccc1C(=O)OCc1ccccc1`, the outcome in [1], in experiment [3], in experiment [4], in experiment [5], in [6] and in experiment [9] was inactive. Also, the molecule was called inactive in experiment [14]. The AC50 in experiment [2] is 61.1 µM (active); in [7], 46.7 µM (active); in experiment [8], 43.1 µM (active); in experiment [10], 80.4 µM (active); in experiment [11], 55.4 µM (active); in experiment [12], 24.7 µM (active). Also, in experiment [13], the AC50 was 60.8 µM (active).

Turning to `Clc1ccc(C(c2ccc(Cl)cc2)C(Cl)Cl)cc1`, the molecule was classed as inactive in experiment [1], in experiment [4], in experiment [6], in experiment [16], in experiment [13] and in experiment [14]. Moreover, the AC50 in experiment [2] was 11.6 µM (active); in [7], 2.47 µM (active); in [8] it was 2.85 µM (active); in [10] it was 3.04 µM (active); in experiment [11], 5.29 µM (active); in experiment [15], 9.28 µM (active). Also, the AC50 in experiment [12] was 5.5 µM (active).

Consider `CC(C)(C)C(O)(CCc1ccc(Cl)cc1)Cn1cncn1` (configuration not stated), for which the molecule was called inactive in [1], in experiment [2], in [4], in experiment [6], in experiment [7] and in experiment [8]. Further, the molecule was called inactive in experiment [10], in experiment [17], in experiment [18], in experiment [12], in experiment [16] and in experiment [13]. Besides, the molecule was called inactive in [14]. Moreover, the AC50 in [8] is 25.8 µM (active); in experiment [11] it was 132 µM (active) and 61 µM (active).
